Screening results from PubChem BioAssay.
Only some compounds are listed: those with a hit (about 1.4% of all), similar ones and a draw of the others.
AmpC inh no detg = qHTS Inhibitors of AmpC Beta-Lactamase (assay without detergent); AmpC nitrocefin hydrolysis, absorbance 480 nm, 0.0001% Triton; Potency, µM (series often up to 57.1 µM), inactives show at the highest dose activity change, negative = inhibition, actives largely listed as inhibitors; hit rate 0.52% among 330,000; AID 485341, 2010;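 note: plate controls were no compound for no effect and no enzyme for full effect; nearly all actives have a fitted effect of over 20% in size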
Target sequence (P00811 whole entry, looked up): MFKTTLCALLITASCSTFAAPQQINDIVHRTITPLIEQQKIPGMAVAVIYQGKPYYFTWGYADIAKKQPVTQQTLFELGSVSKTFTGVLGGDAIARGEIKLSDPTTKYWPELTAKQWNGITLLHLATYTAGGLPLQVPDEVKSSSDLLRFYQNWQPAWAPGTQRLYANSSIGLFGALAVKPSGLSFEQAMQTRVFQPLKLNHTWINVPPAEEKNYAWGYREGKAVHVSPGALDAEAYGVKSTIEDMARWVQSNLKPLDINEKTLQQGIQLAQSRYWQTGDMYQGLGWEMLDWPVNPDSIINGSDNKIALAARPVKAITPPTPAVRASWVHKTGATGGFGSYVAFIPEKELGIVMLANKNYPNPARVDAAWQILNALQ
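20 mM phosphate pH 7.0 + 0.01% (detergent screen) or 0.0001% Triton X-100; 5.3 nM AmpC reagent; cpd preinc 15 min RT; nitrocefin (800 uM stock) to start; A480 q20 s × 4 min; Activity was normalised to no-enzyme and no-compound control wells.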
FBPA Giardia inh = qHTS Assay for Inhibitors of Fructose-1,6-bisphosphate Aldolase from Giardia Lamblia. AID 2451, 2010. hit rate 0.71% among 290,000. purified Giardia FBPA. Potency, µM (highest dose often 59.6 µM), without a hit: top-dose activity, negative = inhibition, usual class: inhibitors; note: nearly all actives have a fitted effect of over 55% in size
Target sequence (A8B2U2 whole entry, looked up): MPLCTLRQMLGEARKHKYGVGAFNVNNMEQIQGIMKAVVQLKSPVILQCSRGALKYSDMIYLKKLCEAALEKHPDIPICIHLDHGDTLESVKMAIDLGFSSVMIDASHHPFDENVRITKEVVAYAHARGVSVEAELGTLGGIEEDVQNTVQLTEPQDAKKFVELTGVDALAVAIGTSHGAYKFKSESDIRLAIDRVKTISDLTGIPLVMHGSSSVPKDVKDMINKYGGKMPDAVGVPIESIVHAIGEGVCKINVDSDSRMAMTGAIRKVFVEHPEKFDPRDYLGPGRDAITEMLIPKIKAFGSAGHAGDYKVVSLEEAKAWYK
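40 nM FBPA preincubated 10 min at RT with compound (up to 57.5 uM final), then substrate plus GAPDH/TPI/NAD/arsenate coupling and diaphorase/resazurin added. Fluorescence read after 20 min at RT, 525/598 nm.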
AmpC detergent = qHTS Inhibitors of AmpC Beta-Lactamase (assay with detergent); P00811; AmpC hydrolysis of nitrocefin, absorbance 480 nm, 0.01% Triton; Potency, µM (doses to about 114 µM), for the others: top-dose activity change, negative = inhibition, most hits filed as inhibitors; hit rate 0.041% among 370,000; AID 485294, 2010;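 note: 0% = no-compound wells and -100% = no-enzyme wells; nearly all actives have a fitted effect of over 25% in size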
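20 mM phosphate pH 7.0 + 0.01% (detergent screen) or 0.0001% Triton X-100; 5.3 nM AmpC reagent; cpd preinc 15 min RT; nitrocefin (800 uM stock) to start; A480 q20 s × 4 min; Activity was normalised to no-enzyme and no-compound control wells.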
Tb PYK inh = qHTS of Trypanosoma Brucei Inhibitors; pyruvate kinase (Trypanosoma brucei), Q57TT1; TbPYK enzyme, Kinase-Glo Plus ATP luminescence, 45 min; Potency, µM (series often up to 76.8 µM), without a hit: at the highest dose activity, negative = inhibition, actives largely listed as inhibitors; hit rate 0.12% among 410,000; note: nearly all actives have a fitted effect of over 50% in size
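ADP (130 uM final) triggers the TbPYK reaction after compound addition; incubation is 45 min at room temperature. Kinase-Glo Plus is then added and luminescence imaged. Normalized data are fitted to concentration-effect curves.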
RE007 growth inh = qHTS Assay for Inhibitors of the HIV-1 protein Vpr | S. pombe RE007 Vpr strain, BacTiter-Glo ATP luminescence, 24 h | Potency, µM (top dose mostly 92.2 µM), without a hit: at the highest dose activity change, negative = less growth, usual class: inhibitors | hit rate 0.21% among 360,000; active = well fitted falling curve with a large enough effect; inconclusive = small, poorly fitted or top-dose-only effect; inactive = no such curve, though single readings can be large or run the other way; note: nearly all actives have a fitted effect of over 50% in size
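Fission yeast RE007 carrying one integrated HIV-1 vpr copy, seeded at OD 0.01 in PMG+AL medium with 23 nL pinned compound. Grown 24 h at 30 degrees; viability read by BacTiter-Glo luminescence after 5 min.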
LmPK inhibitor = qHTS Assay for Inhibitors of Leishmania Mexicana Pyruvate Kinase (LmPK); Potency, µM (titrated, usually from 57.5 µM), for the others: top-dose activity change, negative = inhibition, hits mostly inhibitors; Q27686; purified LmPK, Kinase-Glo ATP luminescence, 1 h; hit rate 0.37% among 290,000
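In 50 mM imidazole pH 7.2 with 7 mM MgCl2, LmPK (0.1 nM) turned over PEP (0.5 mM) and ADP (0.1 mM) for 1 h at room temperature. Luciferase read-out of ATP.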
* marks the source's active call; other numbers are inactive results; ? = inconclusive; / = not tested or not shown; ! = a repeat was not active; [ ] = another dose, or the depositor's remark. Unless noted, calls come from the whole dose curve; as a rule, active = well fitted curve in the direction sought with a large enough effect; inconclusive = small, poorly fitted or top-dose-only effect, or another doubt; inactive = no such curve, though single readings can be large; an effect the other way counts as inactive or inconclusive. Unless noted, % is set by controls: 0 for no effect and ±100 for the full control effect; potency is the fitted concentration of half-maximal effect.

SMILES	AmpC inh no detg	FBPA Giardia inh	AmpC detergent	Tb PYK inh	RE007 growth inh	LmPK inhibitor
CC(NC(=O)c1sc2ncccc2c1-n1cccc1)c1ccccc1 (stereo not drawn)	/	/	1%	-11%	/	/
O=C(O)CCn1cc(C=C2C(=O)NC(=S)NC2=O)c(-c2cc3ccccc3oc2=O)n1	-19%	?	4%	14µM*	-8%	6%
CCC(=O)O[C@@](Cc1ccccc1)(c1ccccc1)[C@H](C)CN(C)C	/	/	/	-2%[157 µM]	/	/
O=C(CC1SC(=O)N(c2ccccc2)C1=O)Nc1cccc2ccccc12 (stereo not drawn)	18µM*	-14%	-4%	-27%	1%	-1%
O=C(c1ccc2nc(-c3ccco3)c(-c3ccco3)nc2c1)N1CCN(c2ccccc2)CC1	95%	?	?	-23%	7%	0%
O=C(c1ccc2nc(-c3ccco3)c(-c3ccco3)nc2c1)N1CCC2(CC1)OCCO2	72%	7.1µM*	-3%	-9%	-9%	1%
O=C(NCc1ccccc1)C(=O)NCC(c1ccc2c(c1)OCO2)N1CCOCC1 (stereo not drawn)	/	/	-6%	-3%	/	/
Cc1ccc(CNC(=O)C2CCN(S(=O)(=O)c3c(C)noc3/C=C/c3cccs3)CC2)cc1	/	/	-1%	2%	/	/
CC(CN1CCN(C)CC1)OC(=O)c1ccccc1 (stereo not drawn)	44%	-9%	1%	-3%	-23%	0%
O=C(CSCc1ccccc1Cl)NN=C1CCCCCC1	0.22µM*	-3%	4%	0%	-4%	0%
O=C(O)c1ccc2nc3c(nc2c1)-c1ccccc1C3=O	-6%	?	-5%	32µM*	-15%	?
O=C(Cn1c(=O)nc(-c2ccccc2F)c2cc(Cl)ccc21)Nc1ccccc1C(F)(F)F	/	/	9%	-5%	/	/
O=c1c2ccccc2sn1-c1ccc(Cl)cc1Cl	/	/	/	18µM*	45µM*	/
COc1ccc(/C=C(\C#N)C(=O)OCC(=O)NCc2ccccc2OC)cc1	32µM*	/	?	0%	-22%	/
Cc1ccc(C2C3=C(CCCC3=O)N=C3c4ccccc4C(=O)C32)cc1 (stereo not drawn)	18µM*	-22%	-3%	-21%	9%	-3%
CCc1[nH]c(=S)c(C#N)c(-c2ccccc2)c1C(=O)OC	16µM*	?	-4%	?	18%	-6%
CCCCCCCCCCCCCCCC[n+]1ccccc1	/	8%	/	0%	16µM*!	/
Cc1sc2nc(CN3CCN(c4ccc(O)cc4)CC3)[nH]c(=O)c2c1C	-15%	?	5%	-29%	14%	14µM*
Cc1ccc(NC(=O)CCC(=O)N2CCSc3ccccc32)cc1	/	/	-2%	-6%	/	/
Cc1[nH]n(-c2ccccc2)c(=O)c1N=Nc1ccccc1O	-28%	-8%	0%	0%	6%	6%
O=c1oc2ccccc2c(Nc2cc3ccccc3cc2O)c1[N+](=O)[O-]	-30%	6.3µM*	4%	-8%	-18%	-3%
CN1c2ccsc2/C(=N/Nc2ccccc2)CS1(=O)=O	-20%	-12%	?	-13%	45µM*	-1%
COc1cccc(NC(=O)N[C@@H](Cc2ccccc2)C(=O)O)c1	2.2µM*	4%	3%	-9%	4%	-1%
O=C(NC(=S)Nc1ccccc1)c1ccc(Br)o1	-7%[2.29 µM]	-13%	-9%	-2%	9%	0%
Cc1cc2c(n1-c1ccc(C(=O)NCCc3ccc(Cl)cc3)cc1)CCC(C)C2 (stereo not drawn)	/	/	7%	1%	/	/
SMILES	AmpC inh no detg	FBPA Giardia inh	AmpC detergent	Tb PYK inh	RE007 growth inh	LmPK inhibitor
Cc1cc(Cl)ccc1OCC(=O)Nc1nc(-c2cccs2)cs1	18µM*	0%	1%	-6%	?	5%
COc1ccc(NC(=O)CN2CCN(Cc3ccc4c(c3)OCO4)CC2)cc1OC	-2%	18µM*	5%	5%	2%	-24%
O=C1NC(=O)N(c2cccc(Cl)c2)C(=O)/C1=C\c1ccc(Sc2nc3ccccc3[nH]2)o1	22µM*	2%	-11%	?	-27%	-9%
COc1cccc(-n2c(-c3ccc4[nH]c(C)c(C)c4c3)n[nH]c2=S)c1	-36%	9%	-6%	7.9µM*	-2%	-4%
CC(NC(=O)CSc1n[nH]c(-c2ccccc2Cl)n1)c1nc2ccccc2n1C (stereo not drawn)	/	/	3%	2%	/	/
CCCn1c(/N=C/c2ccccc2O)nc2ccccc21	-12%	-2%	4%	-1%	-9%	-4%
O=C(CCc1ccccc1)NNC(=O)c1ccc(NC(=O)c2ccccc2)cc1	?	2%	-10%	-6%	-14%	2%
O=C(NC1CC(=O)N(c2ccc(Cl)cc2)C1)C(=O)c1c[nH]c2ccccc12 (stereo not drawn)	/	/	-5%	3%	/	/
COc1cccc(CNC(=O)c2cc(C)nc3c2c(C)nn3-c2cccc(F)c2)c1	/	/	16%	0%	/	/
COC(=O)c1ccc(CSc2nc3scc(-c4cccs4)c3c(=O)[nH]2)o1	10µM*	-10%	-10%	1%	-2%	6%
CCCSc1nnc(N2C(=O)CC(c3ccsc3)C3=C2CCCC3=O)s1 (stereo not drawn)	4.5µM*	6%	?	3%	0%	2%
CCOC(=O)c1ccc(NC(=O)CSc2cc(-c3ccccc3)nc(C)n2)cc1	/	/	-2%	-15%	/	/
CC(=O)C1=C(C)NC(SCC(N)=O)=C(C#N)C1CC(C)C (stereo not drawn)	-25%	6%	?	?	7%	-2%
Cc1cccc(NC(=O)c2onc3c2CCCC3)c1C	-14%	1%	-3%	-11%	4µM*	?
CCCc1nc(SCC(=O)N2CCC(Cc3ccccc3)CC2)c2c(=O)n(C)c(=O)n(C)c2n1	3.5µM*	8%	?	3%	-10%	10%
COc1ccc(CNC(=O)Cn2cc3c(n2)CCCCC3)cc1	7.1µM*	0%	-4%	0%	-12%	2%
Cc1ccc(NC(=O)CN2C(=O)CSc3ccc(S(=O)(=O)N(C)C)cc32)c(C)c1	/	/	-7%	-6%	/	/
COc1ccc(C(=O)NC(=S)NNC(=O)c2cccnc2)cc1	-6%	-23%	-3%	-16%	-4%	-2%
COc1ccc2c(c1)c1c(c(=O)n(-c3ccc(F)c(Cl)c3)c(=O)n1Cc1ccccc1C)n2C	/	/	-2%	-7%	/	/
